Consider nine sequences from the supplement of paper PMC10681739.

In the experiment the target is T1, ETS1 (UniProt P14921).
T1 sequence: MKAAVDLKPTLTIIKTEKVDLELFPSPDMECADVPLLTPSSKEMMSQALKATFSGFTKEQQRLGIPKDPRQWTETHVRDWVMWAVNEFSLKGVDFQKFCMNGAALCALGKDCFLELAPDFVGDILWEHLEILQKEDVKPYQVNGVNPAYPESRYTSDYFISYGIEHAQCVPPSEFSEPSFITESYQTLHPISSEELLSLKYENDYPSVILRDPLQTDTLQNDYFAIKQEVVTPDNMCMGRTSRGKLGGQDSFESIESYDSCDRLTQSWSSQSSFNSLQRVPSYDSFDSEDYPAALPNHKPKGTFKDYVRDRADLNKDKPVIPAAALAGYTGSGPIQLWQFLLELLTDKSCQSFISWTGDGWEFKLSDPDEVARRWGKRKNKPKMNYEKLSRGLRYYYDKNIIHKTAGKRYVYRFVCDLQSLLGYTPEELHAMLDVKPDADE
In words: TF binding intensity (PBM fluorescence), negative control probe (arbitrary fluorescence units); higher = stronger binding. On the procedure: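 gcPBM negative-control 36-bp genomic probes lacking TF binding sites. Each was incubated with recombinant human ETS1 or RUNX1 alone and detected by antibody fluorescence. Values are medians over replicate spots (4 spots for the ETS1-RUNX1 arrays, 3 for the ETS1-ETS1 array). The probes sit in constant array flanks that are not printed.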
As for “CTAAATGGCATCTGATGTGGTATCTCTCCTCAGTTC (protein concentration 1 nM)”, the TF binding intensity was 455.

Consider “AATGAATCTGCATGAATAAAAGGGTCAACACAGCAG (protein concentration 10 nM)”, for which the TF binding intensity was 147.

The sequence “TCAGCCTGAGAGCTATGTGGGTGAATAAAAATAAAA (protein concentration 1 nM)” gave a TF binding intensity of 499.

“TGACCGGCGCCGACCCGGGGCGCCGAGAGGCCCACC (protein concentration 10 nM)” gave a TF binding intensity of 115.

In turn, “AGGTGATATCTATCCCTTTCATTTCTTCTGAACAGG (protein concentration 10 nM)” showed a TF binding intensity of 114.

In turn, “TAGTCCTGGAAAGGTCATGTCAACCCTCCTGCATAT (protein concentration 10 nM)” came in with a TF binding intensity of 115.

“AAATAAATTCTTGTCTGGGGCCGACATCTGTGTGGA (protein concentration 10 nM)” returned a TF binding intensity of 119.

“ACTGGCTAAGGTCTCTCCTGACCTGATTCCATTCTT (protein concentration 10 nM)”: the TF binding intensity is 97.3.

Turning to “CTGAAATTAACCCAAAGGTTGTGTGTGGACCTCCCT (protein concentration 10 nM)”, the TF binding intensity is 109.
